Bioassay records deposited in PubChem by National Center for Advancing Translational Sciences (NCATS).
D1 antagonist: antagonists of human D1 dopamine receptor. 360,000 tested, 3.2% active. P21728. HEK293 TREx D1 cells, calcium flux, dopamine EC80; stronger effect = lower value. activity change, negative = inhibition, % at 10 µM. AID 504652; in the data active = activity change below about -30%; note: % is set by controls: 0 for no effect and ±100 for the full control effect
Target sequence (P21728 whole entry, looked up): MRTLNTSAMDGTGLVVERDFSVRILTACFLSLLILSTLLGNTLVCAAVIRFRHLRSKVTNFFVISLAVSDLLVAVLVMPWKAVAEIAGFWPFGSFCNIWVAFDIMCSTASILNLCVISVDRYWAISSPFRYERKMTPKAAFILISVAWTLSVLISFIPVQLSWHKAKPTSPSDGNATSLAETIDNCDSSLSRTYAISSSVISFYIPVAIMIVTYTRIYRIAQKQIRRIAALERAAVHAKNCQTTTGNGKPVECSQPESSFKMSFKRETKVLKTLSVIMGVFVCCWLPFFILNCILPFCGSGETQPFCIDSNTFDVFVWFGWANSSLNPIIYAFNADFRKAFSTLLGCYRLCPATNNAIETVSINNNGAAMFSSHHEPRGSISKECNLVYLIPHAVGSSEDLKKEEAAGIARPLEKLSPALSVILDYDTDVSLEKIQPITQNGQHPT
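Kinetic fluorescence of a calcium dye serves as the read-out. D1-expressing Hek293 Trex cells, induced overnight at 30 C, are exposed to compound for 180 s before an EC80 dopamine addition, then read 180 s further.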
D1 ag: agonists of human D1 dopamine receptor | 360,000 tested, 1% active | P21728 | AID 504660 | HEK293 T-REx D1 cells, calcium flux, agonist mode | activation, % at 2 µM; note: 0% is about no effect
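Tetracycline-induced HEK293 TREx D1 cells, force-coupled to calcium signalling, were dye-loaded with a no-wash calcium kit. Compound was pin-added after a 10 s baseline. Fluorescence was read kinetically at 1 cycle/s for 180 s, with calcium rises flagged as agonism.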
TRHR PAM: TRH receptor (human) allosteric enhancement; P34981; TRHR cells, fluo-8 calcium fluorescence, EC20 TRH enhancement; enhancement, % at 2 µM; 360,000 tested, 0.66% active; AID 493056; in the data active = enhancement above about 30%; note: 0% is about no effect
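Enhancer read-out: after compound pinning and an initial kinetic agonist-mode read, an EC20 of TRH (10 nM final) was injected and fluo-8 calcium signal (Ex 480/Em 530) followed at 1 s/cycle for 100 cycles in TRHR-expressing cells.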
TRHR agonist: agonists of human TRH receptor; P34981; TRHR cells, calcium flux fluo-8, FDSS agonist mode; activation, % at 2 µM; 360,000 tested, 0.18% active; AID 493084; note: 0% is about no effect
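Agonist-mode FDSS calcium read (Ex 480/Em 530, 1 s cycles) in 1536-well TRHR cells with fluo-8 dye, after 10-cycle baseline and 23 nL compound addition; TRH at EC20 (10 nM final) added afterwards for the enhancer phase.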
D1 potentiator: human D1 dopamine receptor positive modulation; HEK293 TREx D1 cells, calcium flux, dopamine EC20 potentiation; potentiation, % at 10 µM; 360,000 tested, 0.036% active; AID 504651; in the data active = potentiation above about 30%; note: 0% is about no effect
An asterisk follows results filed as active; x = no result shown; ! = repeats disagree. Most compounds without a hit are left out; they make up all but 4.7% or so of the library. Cut-off read from the data, not from the text of the source, unless noted: active = activation above about 30%; inactive = the rest.

SMILES | D1 antagonist | D1 ag | TRHR PAM | TRHR agonist | D1 potentiator
COc1ccccc1CNC(=O)C1CCN(S(=O)(=O)c2c(C)noc2/C=C/c2cccs2)CC1 | -4 | 5 | 7 | 1 | 3
CCN(CC)c1nc(C)c(C(=S)Nc2cc([N+](=O)[O-])ccc2Cl)s1 | -3 | 39* | 2 | 4 | -4
COc1ccccc1N1CCN(C(=O)C2CCCN(S(=O)(=O)c3ccc4c(c3)oc(=O)n4C)C2)CC1 (stereo not given) | 0 | 15 | -4 | 0 | -10
COc1ccc(CCNCc2ccc(OCc3ccc(Cl)nc3)c(OC)c2)cc1OC | -8 | 59* | 0 | 4 | -7
COc1ccc(CNC(=O)c2cnc(N(C)C)nc2)cc1 | -1 | 2 | 1 | 1 | 0
N#C/C(=C/c1ccncc1)c1nc2ccccc2s1 | 1 | 101* | 16 | 16 | -2
COc1ccc(N2CCN(c3ncnc4c3nnn4Cc3ccccc3Cl)CC2)cc1 | -42* | 8 | 5 | 0 | -12
CC(C)c1ccc(NC(=O)C(NS(=O)(=O)c2ccc3c(c2)CCC(=O)N3)c2ccccc2)cc1 (stereo not given) | -13 | 8 | -1 | 0 | -3
COCCCNC(=S)N1CCCN(c2nc3c(C)c(C)ccc3cc2C#N)CC1 | -42* | -1 | 1 | 0 | -3
CN(C(=O)c1cc2nc(-c3ccc4c(c3)OCO4)cc(C(F)(F)F)n2n1)c1ccc(OC(F)(F)F)cc1 | 2 | -1 | -2 | 1 | -2
COc1ccc(C)cc1NCc1nnc2n1CCCCC2 | 9 | 2 | -3 | 0 | 0
Cc1ccc2nc(/C(C#N)=C/c3ccc(-c4cccc([N+](=O)[O-])c4)o3)[nH]c2c1 | 1 | 47* | 1 | -1 | -3
Cn1c(=O)n(-c2ccc(Br)cc2F)c(=O)c2sc3ccccc3c21 | -17 | 4 | -2 | 1 | 1
O=C(COc1ncnc2ccccc12)Nc1ccc(Cl)c(S(=O)(=O)N2CCOCC2)c1 | -38* | 4 | -2 | -1 | -1
O=[N+]([O-])c1cc2c(c(CSc3nnnn3-c3ccc(O)cc3)c1)OCOC2 | -33* | 3 | 17 | 0 | -5
O=C(NCc1ccccc1)C1CCCN(S(=O)(=O)c2cccc3nonc23)C1 (stereo not given) | 7 | 2 | 4 | -1 | 0
O=C(Cc1ccccc1)Nc1ccc(NC(=O)Cc2ccccc2)c(Cl)c1 | -36* | 2 | -6 | 0 | 0
Nc1ccc(Oc2ccc(F)cc2)nc1 | -18 | 5 | 34* | 0 | -5
COc1ccc(Cl)cc1NC(=O)c1cc(S(=O)(=O)N2CCc3ccccc32)cn1C | 9 | 0 | 2 | 0 | -2
O=C(CN(c1ccccc1)S(=O)(=O)c1ccccc1)NCCSc1nc2ccccc2s1 | -63* | 8 | -6 | 1 | 1
O=C(Nc1ccncc1)C1CCN(S(=O)(=O)c2cccc(C(F)(F)F)c2)CC1 | -44* | 8 | 6 | 0 | x
COc1ccc(NC(=O)NC2CCCc3ccccc32)cc1 (stereo not given) | -43* | 2 | -4 | 1 | -9
Cc1nc2ccc(NC(=O)COc3ccccc3)cc2s1 | -9 | 1 | 3 | -1 | 3
C=Cc1ccc(CSc2nc(-c3ccccc3C)nc3c2Cc2c(CO)cnc(C)c2O3)cc1 | 1 | 1 | 2 | 1 | -5
CCOc1ccc(NS(=O)(=O)c2ccc(C(=O)NCC3(N4CCCCC4)CCCCC3)cc2)cc1 | 12 | 31* | -4 | 9 | -1
SMILES | D1 antagonist | D1 ag | TRHR PAM | TRHR agonist | D1 potentiator
CCC(C)(C)c1ccc(OCC(=O)Nc2ccncc2)cc1 | -16 | 45* | 2 | 0 | -11
O=C(Nc1ccc(N2CCN(C(=O)c3ccco3)CC2)cc1)c1ccc(Br)cc1 | -32* | 0 | -7 | 0 | -11
Cc1cccc(OCC(=O)N(Cc2ccc(C)o2)C2CCS(=O)(=O)C2)c1 (stereo not given) | -20 | 3 | 0 | -1 | -2
C/C(=N\N=C(N)N)c1ccc(Cl)cc1Cl | -36* | 13 | 4 | 1 | -10
CN(C(=O)CN1C(=O)NC(C)(c2cccc(Br)c2)C1=O)C1CCCCC1 (stereo not given) | -57* | 6 | -5 | 0 | -3
Cc1ccccc1NC(=O)c1ccc(N(Cc2ccccc2)S(C)(=O)=O)cc1 | -12 | 9 | 36* | 0 | 0
Cc1ccc(C(C)C)c(OCC(O)CN2CCc3ccccc3C2)c1 (stereo not given) | -8 | 27 | 5 | 1 | 0
NC(=O)NC(c1ccccc1)c1ccccc1 | x | 185* | -5 | 1 | 35*
O=C(Nc1ccc(C(=O)NCCCN2CCN(c3ccccc3)CC2)cc1)C1=CSCCO1 | -39* | 36* | 10 | 5 | -7
CCN(CC)c1ccc(C=Nc2ccc(OC)c(S(=O)(=O)N3CCOCC3)c2)c(O)c1 | -33* | 1 | 2 | -3 | -8
O=C(CCc1ccccc1)NCCSc1ccccc1 | 5 | 0 | -4 | -1 | 1
Oc1c(C=Nc2ccccc2)sc2ccccc12 | 0 | 1 | 3 | 0 | 0
COc1ccc(NC2=C(c3ccc(C(F)(F)F)cc3)C(=O)c3ccccc32)cc1 | 1 | 2 | 0 | 1 | 1
COc1ccccc1NC(=O)CSc1n[nH]c(-c2cccnc2)n1 | 5 | 0 | 0 | 0 | 1
CCSC1=NC2(CCN(C(=O)NC3CCCCC3)CC2)N=C1c1ccc(C)c(C)c1 | -15 | 13 | 7 | 0 | -6
Cc1cccn2c(=O)nc(SCC(=O)c3ccc(Cl)cc3)nc12 | -3 | 0 | 1 | -2 | -7
CCCCOC(=O)c1ccc(NC(=O)Cn2nnc3sc4c(c3c2=O)CCCC4)cc1 | 4 | 0 | -1 | 1 | 0
CCn1c2ccccc2c2cc(CN3CCN(Cc4ccccc4Cl)CC3)ccc21 | -4 | -1 | 3 | 0 | 1
COc1ccc(/C=C/C(=O)C2CC2)cc1Cn1nc(C)c([N+](=O)[O-])c1C | -3 | 1 | 38* | -1 | 1
Cc1cccc(CNC(=O)c2ccc3nc(Cc4ccccc4)oc3c2)c1 | -31* | 31* | -1 | 1 | -4
Cc1cccc(CSc2nc(=O)c3c(n2C)NC(=O)CC3c2cccc(O)c2)c1 (stereo not given) | -8 | 1 | -2 | -2 | 1
CC(C)c1cccc(C2=CC(=O)C[C@H](c3ccc(F)cc3)C2)c1 | -39* | 6 | -6 | 1 | -14
CC(C)c1ccc(CNc2nc(-c3ccco3)nn2S(=O)(=O)c2ccc3ccccc3c2)cc1 | 9 | 6 | 1 | -1 | -1
COc1ccccc1NC(=O)NNC(=O)c1ccc2ccccc2c1O | -36* | 6 | -2 | 0 | 1
Cc1cc(C)nc(CCNC(=O)c2cc(COc3ccc(F)cc3Cl)on2)n1 | 3 | 6 | 2 | -2 | -4
